Results as given in PubChem BioAssay (Tox21).
Records with an inconclusive call do not appear. The source made the active and inactive calls. Unless noted, the call rests on the fitted dose curve; in most records, active means well fitted curve in the direction sought with a large enough effect in the repeat runs; inconclusive means weak or mixed curves; inactive means no such curve, though single readings can be large; an effect the other way counts as inactive or inconclusive.

Assays:
[1] = qHTS assay to identify small molecule agonists of the RXR signaling pathway - cell viability counter screen (AID 1159529); further: series mostly up to about 77 µM; nearly all actives have a fitted effect of over 50% in size
How it was run: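 RXR-alpha-UAS-bla HEK 293T cells in medium with 2% charcoal-stripped FBS were pre-incubated 5 hr, then compound-treated 16 hr at 37 C. Viability was read by CellTiter-Glo luminescence in the same wells as the beta-lactamase assay, with tetraoctyl ammonium bromide as positive control.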

[2] = qHTS assay to identify small molecule antagonists of the retinoid acid receptor (RAR) signaling pathway - cell viability counter screen (AID 1159551); further: nearly all actives have a fitted effect of over 35% in size
How it was run: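 C3RL4 RARE-luciferase cells, 1,000/well, incubated overnight, then dosed with compound plus 1 uM retinol (final). After 6 hr at 37 C, viability read by CellTiter-Glo ATP luminescence following 30 min at room temperature.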

[3] = qHTS assay to identify small molecule antagonists of the retinoic acid receptor (RAR) signaling pathway (AID 1159552; further: nearly all actives have a fitted effect of over 50% in size)
How it was run: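 Retinol signaling pathway inhibitors screened in C3RL4 RARE-luciferase reporter cells seeded overnight at 37 C, then compounds added with 1 uM (final) retinol as pathway substrate. After 6 hr at 37 C, luciferase luminescence read after 30 min at room temperature.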

[4] = qHTS assay to identify small molecule agonists of the retinoic acid receptor (RAR) signaling pathway (AID 1159553)
How it was run: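 C3RL4 RARE-luciferase cells were seeded at 1,000/well and grown overnight at 37 C, then exposed to compounds for 6 hr at 37 C, 5% CO2. Luciferase reagent was added and luminescence was read after 30 min at room temperature.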

[5] = qHTS assay to identify small molecule antagonists of the estrogen related receptor (ERR) signaling pathway from Tox21 library - cell viability counter screen (AID 1224834); further: nearly all actives have a fitted effect of over 30% in size; further: potency means the concentration at half of the fitted maximal effect
How it was run: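 ERR reporter cells, 2,000 per well, rested 6 h, then exposed to compound in DMSO for 17.5 hours at 37 C. Viability read as fluorescence after 30 min with CellTiter-Fluor.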

[6] = qHTS assay to identify small molecule antagonists of the constitutive androstane receptor (CAR) signaling pathway - cell viability counter screen (AID 1224837); further: nearly all actives have a fitted effect of over 45% in size; further: potency means the concentration at half of the fitted maximal effect
How it was run: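 HepG2 cells stably carrying hCAR and CYP2B6-2.2kb reporter, stimulated with 50 nM CITCO and compounds at 15 concentrations for 23 h at 37 C. Viability measured by CellTiter-Fluor fluorescence.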

[7] = biological target: Nuclear receptor subfamily 1 group I member 3 (Homo sapiens) (UniProt Q14994); test: qHTS assay to identify small molecule antagonists of the constitutive androstane receptor (CAR) signaling pathway (AID 1224838); further: nearly all actives have a fitted effect of over 40% in size
Sequence of Nuclear receptor subfamily 1 group I member 3 (Homo sapiens) (Q14994 whole entry, looked up): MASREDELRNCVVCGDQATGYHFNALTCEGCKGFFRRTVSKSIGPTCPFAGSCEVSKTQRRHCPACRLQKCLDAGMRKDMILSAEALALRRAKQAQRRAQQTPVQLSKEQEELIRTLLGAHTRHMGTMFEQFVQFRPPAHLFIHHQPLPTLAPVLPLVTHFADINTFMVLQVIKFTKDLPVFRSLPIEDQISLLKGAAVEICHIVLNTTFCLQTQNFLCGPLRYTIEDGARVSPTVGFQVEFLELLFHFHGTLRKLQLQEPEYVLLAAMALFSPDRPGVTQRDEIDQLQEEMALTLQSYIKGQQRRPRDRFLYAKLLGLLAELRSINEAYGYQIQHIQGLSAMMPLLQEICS
How it was run: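 HepG2 cells stably carrying hCAR and a CYP2B6-2.2kb luciferase reporter, seeded 4 hrs before compound (15 concentrations). Stimulated with 50 nM CITCO for 24 hr at 37 C. ONE-Glo luminescence read after 30 min at room temperature.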

[8] = qHTS assay to identify small molecule antagonists of the estrogen related receptor signaling pathway with the pleiotropic PPARgamma coactivator (PGC) from Tox21 10K library - cell viability counter screen (AID 1224840; active means well fitted cell-killing curve with a large enough effect in the repeat runs, not every such curve was filed as active; further: nearly all actives have a fitted effect of over 40% in size)
How it was run: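 PGC/ERR cells (2,000/well) plated 6 h, then compound-treated for 17.5 h at 37 C. Viability measured by CellTiter-Fluor fluorescence after 30 min at 37 C, multiplexed with the pathway assay.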

[9] = biological target: Thyrotropin receptor (Homo sapiens) (UniProt P16473); test: qHTS assay to identify small molecule agonists of the thyroid stimulating hormone receptor (TSHR) signaling pathway (AID 1224843; calls by dose curve; further: nearly all actives have a fitted effect of over 45% in size)
Sequence of Thyrotropin receptor (Homo sapiens) (P16473 whole entry, looked up): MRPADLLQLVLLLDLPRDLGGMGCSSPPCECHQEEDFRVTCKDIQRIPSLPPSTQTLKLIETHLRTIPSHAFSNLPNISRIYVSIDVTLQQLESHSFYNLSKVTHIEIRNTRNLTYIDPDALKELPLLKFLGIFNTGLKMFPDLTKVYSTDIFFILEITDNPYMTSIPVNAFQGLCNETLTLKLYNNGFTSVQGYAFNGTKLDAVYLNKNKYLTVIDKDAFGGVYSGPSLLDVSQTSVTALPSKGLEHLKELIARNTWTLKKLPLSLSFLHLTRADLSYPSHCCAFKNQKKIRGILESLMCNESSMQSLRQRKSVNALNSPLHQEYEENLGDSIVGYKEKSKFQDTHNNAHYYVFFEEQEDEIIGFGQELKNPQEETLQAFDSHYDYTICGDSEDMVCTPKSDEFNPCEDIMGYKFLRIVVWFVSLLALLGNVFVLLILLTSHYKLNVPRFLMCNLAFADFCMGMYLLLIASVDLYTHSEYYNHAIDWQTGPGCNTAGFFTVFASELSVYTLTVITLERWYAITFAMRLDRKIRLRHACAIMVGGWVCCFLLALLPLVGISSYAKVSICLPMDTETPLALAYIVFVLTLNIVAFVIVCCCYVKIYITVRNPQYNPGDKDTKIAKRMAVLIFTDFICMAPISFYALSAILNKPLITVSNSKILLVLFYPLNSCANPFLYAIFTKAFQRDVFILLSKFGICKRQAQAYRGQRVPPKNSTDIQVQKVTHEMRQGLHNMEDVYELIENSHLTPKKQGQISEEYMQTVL
How it was run: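 HEK293 cells stably bearing the thyrotropin receptor were plated at 800 cells/well and challenged with compound (30 min, RT). Accumulated cAMP was quantified via cAMP-d2 competing for cryptate-tagged antibody.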

[10] = biological target: Luciferin 4-monooxygenase (Photinus pyralis) (UniProt P08659); test: qHTS assay to identify small molecule inhibitors of firefly luciferase (AID 1224835); further: series mostly up to about 120 µM; nearly all actives have a fitted effect of over 25% in size
Sequence of Luciferin 4-monooxygenase (Photinus pyralis) (P08659 whole entry, looked up): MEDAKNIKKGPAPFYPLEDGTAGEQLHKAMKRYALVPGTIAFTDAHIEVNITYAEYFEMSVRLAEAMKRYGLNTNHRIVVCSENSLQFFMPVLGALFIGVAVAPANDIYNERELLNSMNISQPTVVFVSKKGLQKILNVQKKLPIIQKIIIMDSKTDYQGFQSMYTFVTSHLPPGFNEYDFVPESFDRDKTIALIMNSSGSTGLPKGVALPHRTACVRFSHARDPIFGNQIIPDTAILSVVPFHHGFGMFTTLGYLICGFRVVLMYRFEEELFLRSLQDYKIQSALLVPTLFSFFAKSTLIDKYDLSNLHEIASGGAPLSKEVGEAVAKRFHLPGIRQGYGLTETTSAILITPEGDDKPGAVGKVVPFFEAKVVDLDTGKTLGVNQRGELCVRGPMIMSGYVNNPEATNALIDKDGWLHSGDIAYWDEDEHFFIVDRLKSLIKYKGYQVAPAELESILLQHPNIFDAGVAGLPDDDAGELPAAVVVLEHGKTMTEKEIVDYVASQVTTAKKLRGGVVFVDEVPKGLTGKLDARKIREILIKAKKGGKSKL
How it was run: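 Inhibition of purified Photinus luciferase is measured by luminescence. Substrate levels (D-luciferin, ATP) sit at their KM values. Each compound is tested in a concentration series.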

[11] = biological target: Nuclear receptor subfamily 1 group I member 3 (Homo sapiens) (UniProt Q14994); test: qHTS assay to identify small molecule agonists of the constitutive androstane receptor (CAR) signaling pathway (AID 1224839); further: series mostly up to about 92 µM; nearly all actives have a fitted effect of over 15% in size
How it was run: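 HepG2 cells stably co-transfected with hCAR and a CYP2B6-2.2kb luciferase reporter; compounds at 15 concentrations with 0.75 uM PK11195 present. After 24 hr at 37 C, luciferase read by ONE-Glo luminescence.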

[12] = qHTS assay to identify small molecule agonists of the constitutive androstane receptor (CAR) signaling pathway - cell viability counter screen (AID 1224836); further: nearly all actives have a fitted effect of over 45% in size; further: potency means the concentration at half of the fitted maximal effect
How it was run: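 HepG2 cells stably carrying hCAR and a CYP2B6-2.2kb reporter; 15-concentration compounds plus PK11195 (final 0.75 uM), 23 hr at 37 C/5% CO2. Viability read by CellTiter-Fluor fluorescence.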

[13] = qHTS assay to identify small molecule antagonists of the estrogen related receptor signaling pathway with the pleiotropic PPARgamma coactivator (PGC) from Tox21 10K library (AID 1224841; call rule not given here; further: series mostly up to about 92 µM; actives are mostly falling curves and most rising ones were filed inactive; nearly all actives have a fitted effect of over 50% in size)
How it was run: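 PGC/ERR cell line, 2,000 cells/well, pre-incubated 6 hours at 37 C, then exposed to compounds for 18 hours at 37 C; luciferase read with One-Glo luminescence after 30 min at room temperature.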

[14] = qHTS assay to identify small molecule agonists of the estrogen related receptor signaling pathway with the pleiotropic PPARgamma coactivator (PGC) from Tox21 10K library (AID 1224842); further: nearly all actives have a fitted effect of over 15% in size
How it was run: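 Luminescence from One-Glo (30 min, room temperature) measured after PGC/ERR cells had 18 h at 37 C with pinned compound (23 nL in DMSO). Cells had been seeded at 2,000 per well and pre-incubated 6 h.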

[15] = qHTS assay to identify small molecule antagonists of the estrogen related receptor (ERR) signaling pathway (AID 1224819;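 further: luminescence from an ERR-driven luciferase reporter measured with One-Glo reagent; series mostly up to about 46 µM; nearly all actives have a fitted effect of over 50% in size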)
How it was run: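 ERR reporter cell line (NTP) plated at 2,000 cells/well, settled 6 h at 37C/5% CO2, then exposed to LOPAC compounds for 18 h at 37C. One-Glo luciferase luminescence read after 30 min at room temperature.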

[16] = qHTS assay to identify small molecule agonists of the estrogen related receptor (ERR) signaling pathway (AID 1224820)
How it was run: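 ERR reporter cells (NTP line) plated 2,000/well, incubated 6 h at 37 C/5% CO2, then pinned with compounds in DMSO and held 18 h at 37 C. One-Glo added; luminescence read after 30 min at room temperature.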

[17] = tested on: estrogen-related receptor alpha (ERRalpha) with PGC-1alpha coactivator, human; test: qHTS assay to identify small molecule antagonists of the estrogen related receptor signaling pathway with the pleiotropic PPARgamma coactivator (PGC) (AID 1224821; calls by dose curve)
How it was run: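 Cells engineered for PGC/ERR signalling (line from NTP) were plated 6 h at 37 C/5% CO2, then exposed to DMSO-dissolved compound for 18 h at 37 C. Luciferase activity was read by One-Glo luminescence after 30 min at room temperature.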

Measured: Potency

O=C1c2ccccc2C(=O)C1c1ccccc1
inactive: [1] | [2] | [3] | [4] | [5] | [6] | [7] | [8] | [9]

O=C1CCCC(=O)O1
not listed: [4] | [12] | [13] | [14] | [15] | [16] | [17]
inactive: all other assays above

O=C(OCC(O)CO)c1ccccc1Nc1ccnc2c(C(F)(F)F)cccc12 (stereo not given)
inactive: [1] | [2] | [4] | [12] | [6] | [7] | [11] | [8] | [9]

O=C(O)c1ccc(Cl)cc1Cl
inactive: [1] | [2] | [3] | [5] | [12] | [6] | [8] | [9]

CCCC/C=C\CCCCCCCCCC=O
not listed: [2] | [3] | [4] | [11] | [15] | [16] | [17]
inactive: all other assays above

COc1ccc2c(c1OC)C(=O)O[C@@H]2[C@H]1c2c(cc3c(c2OC)OCO3)CCN1C
active: [5] 11.9 µM | [12] 8.41 µM | [6] 10.6 µM
not listed: [4] | [8] | [11]
inactive: all other assays above

CCO[Si](CCCS)(OCC)OCC
not listed: [4] | [7] | [11] | [15] | [16] | [17]
inactive: all other assays above

C=C(C)C(=O)OCCN(CC)CC
inactive: [1] | [2] | [5] | [6] | [7] | [11] | [8] | [9]

CC1(C)S[C@@H]2[C@H](N=CN3CCCCCC3)C(=O)N2[C@H]1C(=O)O
inactive: [1] | [2] | [10] | [12] | [6] | [7] | [11] | [8] | [9]

C[C@H](N)[C@H](O)c1cccc(O)c1
inactive: [1] | [2] | [4] | [5] | [12] | [6] | [8] | [9]

CCc1ccc(C=O)cc1
not listed: [3] | [4] | [10] | [15] | [16] | [17]
inactive: all other assays above

Cc1cc2cc3c(C)cc(=O)oc3c(C)c2o1
not listed: [4] | [10] | [11] | [15] | [16] | [17]
inactive: all other assays above

COC(=O)c1ccccc1C(=O)c1ccc(OCCN2CCCCC2)cc1
not listed: [3] | [4] | [10] | [15] | [16] | [17]
inactive: all other assays above

CC(=O)/C=C/C1C(C)=CCC(C)C1(C)C (stereo not given)
inactive: [1] | [2] | [3] | [6] | [7] | [8] | [13] | [14] | [9]

CCCCCCN
inactive: [1] | [2] | [3] | [5] | [10] | [12] | [6] | [8] | [9]

CC/C=C\CC1=C(C)CCC1=O
not listed: [3] | [4] | [11] | [12] | [15] | [16] | [17]
inactive: all other assays above

CCOc1cc([N+](=O)[O-])c(OCC)cc1N1CCOCC1
inactive: [1] | [2] | [3] | [4] | [10] | [12] | [6] | [8] | [9]

CC(C)OC(=O)CCCCC(=O)OC(C)C
inactive: [1] | [2] | [3] | [5] | [10] | [12] | [6] | [8] | [9]
